Reference: PubChem BioAssay (EPA / NIEHS)
Values joined by “and” are separate entries in the source; they are usually repeats but may differ in a detail not shown here. Equal entries are not always repeated. Results filed as inconclusive are left out. Where a structure was tested more than once in an assay, its records may differ in their call. Active and inactive are the calls of the source. The calls were made as follows, unless noted: active = hit-call score of the fitted dose curve at least 0.9, where 1 is the maximum; inactive = score below 0.9.

How the values were obtained:
[1] = ATG_PPRE_CIS: Attagene CIS-FACTORIAL HepG2 Assay for human Peroxisome Proliferator-activated Response Element (PPRE) (AID 2282958); details: HepG2 PPRE cis-element reporter, Attagene transcription factor profiling; actives raise or lower the signal
Procedure, shortened: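 Multiplexed reporter transcription units under cis-regulatory promoters were transfected into HepG2 cells to capture endogenous factor activity. A 24 h incubation preceded RNA isolation and fluorescent RT-PCR fragment analysis.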

[2] = ATG_RORE_CIS: Attagene CIS-FACTORIAL HepG2 Assay for human RAR-related Orphan Receptor Element (RORE) (AID 2282959); details: HepG2 Attagene cis-factorial RORE reporter, mRNA; actives raise or lower the signal
Procedure, shortened: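 Fluorescence intensity of reporter-specific cDNA fragments, separated by capillary electrophoresis, gives the signal. Source: HepG2 liver cells transiently transfected with cis-element reporters and exposed 24 h; DMSO-normalized bidirectional fit.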

[3] = ATG_Sox_CIS: Attagene CIS-FACTORIAL HepG2 Assay for human SRY-box transcription factor (SOX) (AID 2282960); details: HepG2 Attagene cis-factorial SOX reporter, mRNA; actives raise or lower the signal
Procedure, shortened: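 After 24 h of chemical treatment, transfected HepG2 reporter cells are lysed for total RNA. Transcript levels come from RT-PCR with labelled primer extension and capillary electrophoresis, analysed bidirectionally versus DMSO.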

[4] = biological target: Transcription factor Sp1 (Homo sapiens) (UniProt P08047); experiment: ATG_Sp1_CIS: Attagene CIS-FACTORIAL HepG2 Assay for human Specificity Protein 1 (Sp1) (AID 2282961); details: HepG2 Sp1 cis-reporter transcription, actives raise or lower the signal
Transcription factor Sp1 (Homo sapiens), sequence (P08047 whole entry, looked up): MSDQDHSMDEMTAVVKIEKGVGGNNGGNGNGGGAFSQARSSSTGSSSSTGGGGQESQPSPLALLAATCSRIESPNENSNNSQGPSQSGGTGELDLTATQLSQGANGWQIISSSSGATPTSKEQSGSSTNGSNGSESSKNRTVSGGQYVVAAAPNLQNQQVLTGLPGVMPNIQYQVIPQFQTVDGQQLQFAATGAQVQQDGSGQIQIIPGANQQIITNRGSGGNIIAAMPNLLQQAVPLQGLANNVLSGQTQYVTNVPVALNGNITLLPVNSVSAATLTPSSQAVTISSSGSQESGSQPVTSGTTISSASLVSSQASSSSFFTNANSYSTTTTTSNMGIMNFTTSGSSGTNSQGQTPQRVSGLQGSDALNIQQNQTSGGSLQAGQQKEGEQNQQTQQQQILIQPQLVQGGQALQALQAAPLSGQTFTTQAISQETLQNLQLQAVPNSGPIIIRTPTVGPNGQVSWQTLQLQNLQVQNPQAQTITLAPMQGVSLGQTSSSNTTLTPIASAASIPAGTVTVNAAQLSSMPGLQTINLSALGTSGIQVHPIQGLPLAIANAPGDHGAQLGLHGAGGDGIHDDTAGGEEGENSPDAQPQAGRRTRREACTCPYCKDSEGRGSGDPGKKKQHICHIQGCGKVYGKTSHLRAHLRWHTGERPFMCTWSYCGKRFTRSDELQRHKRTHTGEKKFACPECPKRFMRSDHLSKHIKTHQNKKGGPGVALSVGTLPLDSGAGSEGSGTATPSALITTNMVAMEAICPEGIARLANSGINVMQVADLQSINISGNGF
Procedure, shortened: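 Sp1-driven reporter mRNA, read as capillary electrophoresis fluorescence after RT-PCR, in transiently transfected HepG2 cells dosed for 24 h; signal change in either direction relative to DMSO.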

[5] = ATG_SREBP_CIS: Attagene CIS-FACTORIAL HepG2 Assay for human Sterol Regulatory Element Binding (SREBP) (AID 2282962); details: HepG2 Attagene cis-factorial SREBP reporter, mRNA; actives raise or lower the signal
Procedure, shortened: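 Endogenous factor activity is measured in HepG2 through multiplexed reporter units under cis-element control. Following a 24 h incubation, reporter transcripts are reverse-transcribed, PCR-amplified and sized by capillary electrophoresis; activity is fitted in both directions relative to DMSO.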

[6] = biological target: Signal transducer and activator of transcription 3 (Homo sapiens) (UniProt P40763); experiment: ATG_STAT3_CIS: Attagene CIS-FACTORIAL HepG2 Assay for human Signal Transducer and Activator of Transcription 3 (STAT3) (AID 2282963); details: HepG2, Attagene cis-factorial STAT3 reporter transcription; actives raise or lower the signal
Signal transducer and activator of transcription 3 (Homo sapiens), sequence (P40763 whole entry, looked up, the tested form may be a part): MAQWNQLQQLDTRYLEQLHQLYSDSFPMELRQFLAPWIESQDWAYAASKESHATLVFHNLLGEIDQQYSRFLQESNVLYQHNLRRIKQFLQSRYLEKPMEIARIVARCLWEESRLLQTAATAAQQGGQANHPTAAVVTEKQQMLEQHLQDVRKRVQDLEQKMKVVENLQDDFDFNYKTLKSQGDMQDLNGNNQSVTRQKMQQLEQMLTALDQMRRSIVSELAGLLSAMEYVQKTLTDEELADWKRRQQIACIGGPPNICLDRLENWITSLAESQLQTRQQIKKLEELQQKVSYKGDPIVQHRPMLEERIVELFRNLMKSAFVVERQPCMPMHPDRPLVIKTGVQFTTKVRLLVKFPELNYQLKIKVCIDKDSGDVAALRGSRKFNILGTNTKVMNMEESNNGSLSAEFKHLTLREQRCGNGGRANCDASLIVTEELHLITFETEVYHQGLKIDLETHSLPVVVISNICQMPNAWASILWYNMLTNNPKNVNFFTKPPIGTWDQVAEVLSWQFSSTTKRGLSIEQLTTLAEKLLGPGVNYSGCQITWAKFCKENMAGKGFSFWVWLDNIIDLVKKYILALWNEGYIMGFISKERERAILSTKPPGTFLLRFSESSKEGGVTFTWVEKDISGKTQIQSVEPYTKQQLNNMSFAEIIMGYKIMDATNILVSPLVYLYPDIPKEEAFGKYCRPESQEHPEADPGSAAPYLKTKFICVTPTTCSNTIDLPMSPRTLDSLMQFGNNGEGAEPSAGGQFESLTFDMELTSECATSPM
Procedure, shortened: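 Readout: fluorescent reporter mRNA fragments resolved by capillary electrophoresis. Setup: HepG2 transfected with MRTUs reporting endogenous transcription-factor activity, dosed 24 h. Gain or loss of signal fitted bidirectionally against DMSO control.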

[7] = ATG_TA_CIS: Attagene CIS-FACTORIAL HepG2 Assay for human TA Basal Promoter (AID 2282964); details: HepG2 Attagene CIS-factorial TA basal promoter reporter; actives raise or lower the signal
Procedure, shortened: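 Fluorescence from labelled RT-PCR reporter fragments, separated by capillary electrophoresis, gives the signal. Cells: HepG2 transiently carrying multiple reporter units, 24 h chemical dosing. Gain or loss relative to DMSO.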

[8] = ATG_TCF_b_cat_CIS: Attagene CIS-FACTORIAL HepG2 Assay for human T-Cell-Factor with beta-catenin (TCF/b-cat) (AID 2282965); details: HepG2 TCF/beta-catenin cis-reporter transcription, actives raise or lower the signal
Procedure, shortened: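 HepG2, transient MRTU transfection, cis-element-driven reporters (endogenous TFs). 24 h compound exposure. Readout: reporter mRNA by RT-PCR + 6-FAM primer extension, HpaI digest, capillary electrophoresis. Gain/loss fit vs DMSO baseline.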

[9] = ATG_TAL_CIS: Attagene CIS-FACTORIAL HepG2 Assay for human TAL Basal Promoter (AID 2282966); details: HepG2 Attagene cis-factorial TAL promoter reporter; actives raise or lower the signal;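 also: background control endpoint measuring basal TAL promoter reporter mRNA not a specific factor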
Procedure, shortened: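 After 24 hours of chemical exposure, transfected HepG2 cells yielded RNA that was converted to 6-FAM-labelled, HpaI-digested reporter fragments for capillary electrophoresis. Values derive from bidirectional fitting against DMSO controls.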

[10] = ATG_TGFb_CIS: Attagene CIS-FACTORIAL HepG2 Assay for human Transforming Growth Factor (TGF) (AID 2282967); details: HepG2 Attagene CIS TGFb reporter, mRNA transcription; actives raise or lower the signal
Procedure, shortened: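 Bidirectional fitting relative to DMSO gave the endpoint. Underlying data: reporter mRNA from HepG2 cells carrying transiently transfected cis-regulated reporter constructs, harvested 24 h after dosing and analyzed by RT-PCR and capillary electrophoresis.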

[11] = ATG_VDRE_CIS: Attagene CIS-FACTORIAL HepG2 Assay for human Vitamin D Receptor Element (VDRE) (AID 2282968); details: HepG2 VDRE cis-reporter transcription, actives raise or lower the signal
Procedure, shortened: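 Transient MRTU transfection of HepG2, 24 h compound exposure. Readout: reporter transcripts via RT-PCR and capillary electrophoresis, fluorescence. Bidirectional fit vs DMSO.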

[12] = biological target: Estrogen receptor (Homo sapiens) (UniProt P03372); experiment: ATG_ERa_TRANS: Attagene TRANS-FACTORIAL HepG2 Assay for human Estrogen Receptor alpha (ERa) (AID 2282970; active = hit-call score of the fitted dose curve at least 0.9, where 1 is the maximum); details: HepG2 Attagene TRANS ERa GAL4 reporter, mRNA
Estrogen receptor (Homo sapiens), sequence (P03372 whole entry, looked up, the tested form may be a part): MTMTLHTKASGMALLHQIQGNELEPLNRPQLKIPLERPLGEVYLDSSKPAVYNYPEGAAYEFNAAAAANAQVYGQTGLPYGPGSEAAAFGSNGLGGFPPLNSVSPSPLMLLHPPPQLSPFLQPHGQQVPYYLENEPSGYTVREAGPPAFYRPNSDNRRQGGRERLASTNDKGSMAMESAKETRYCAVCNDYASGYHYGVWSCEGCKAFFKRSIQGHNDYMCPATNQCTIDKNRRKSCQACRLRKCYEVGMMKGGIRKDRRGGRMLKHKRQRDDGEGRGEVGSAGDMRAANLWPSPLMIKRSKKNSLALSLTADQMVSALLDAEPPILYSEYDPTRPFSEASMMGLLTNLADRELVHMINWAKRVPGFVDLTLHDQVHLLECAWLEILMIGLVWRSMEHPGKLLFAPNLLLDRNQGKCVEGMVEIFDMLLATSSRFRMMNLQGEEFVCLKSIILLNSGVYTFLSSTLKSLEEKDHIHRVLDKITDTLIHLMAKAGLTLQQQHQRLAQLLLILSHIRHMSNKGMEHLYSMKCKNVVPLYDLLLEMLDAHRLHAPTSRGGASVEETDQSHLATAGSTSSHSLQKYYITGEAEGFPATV
Procedure, shortened: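 Liver-derived HepG2 cells expressing chimeric nuclear receptor-Gal4 proteins from transient transfection were exposed for 24 hours. Gain of reporter mRNA signal versus DMSO, read by capillary electrophoresis of FAM-labelled PCR products, was recorded.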

[13] = biological target: X-box-binding protein 1 (Homo sapiens) (UniProt P17861); experiment: ATG_Xbp1_CIS: Attagene CIS-FACTORIAL HepG2 Assay for human X-box Binding Protein 1 (XBP1) (AID 2282972); details: HepG2 XBP1 cis-element reporter, Attagene multiplex; actives raise or lower the signal
X-box-binding protein 1 (Homo sapiens), sequence (P17861 whole entry, looked up): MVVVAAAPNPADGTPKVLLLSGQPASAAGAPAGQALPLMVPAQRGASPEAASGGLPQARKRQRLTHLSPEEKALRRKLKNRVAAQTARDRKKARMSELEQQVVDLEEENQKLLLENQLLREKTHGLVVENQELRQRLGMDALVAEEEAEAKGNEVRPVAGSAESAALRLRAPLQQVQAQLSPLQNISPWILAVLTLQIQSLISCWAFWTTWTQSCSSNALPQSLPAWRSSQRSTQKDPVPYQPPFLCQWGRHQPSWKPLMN
Procedure, shortened: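 Multiplexed cis-reporter readout in transfected HepG2 liver cells. Exposure lasted 24 hours. Activity in either direction was fitted against DMSO as negative control and baseline.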

[14] = ATG_M_19_TRANS: Attagene TRANS-FACTORIAL HepG2 Assay for M19 Transcription Factor (Internal Marker) (AID 2282974; active = hit-call score of the fitted dose curve at least 0.9, where 1 is the maximum); details: HepG2 Attagene TRANS-FACTORIAL M19 internal marker reporter
Procedure, shortened: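 Measured here: internal-marker reporter transcript from HepG2 cells transfected with MRTUs, harvested at 24 h. cDNA PCR products were 6-FAM labelled by primer extension, cut with HpaI for 2 h at 37 C, and resolved by CE.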

[15] = ATG_GAL4_TRANS: Attagene TRANS-FACTORIAL HepG2 Assay for GAL4 (Internal Marker) (AID 2282976; active = hit-call score of the fitted dose curve at least 0.9, where 1 is the maximum); details: HepG2 Attagene TRANS GAL4 internal marker reporter
Procedure, shortened: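 First, HepG2 cells were transfected with reporter units under GAL4-UAS control. Next, they were treated with chemical for 24 h. Finally, RNA was reverse-transcribed, PCR-amplified, FAM-labelled and resolved by capillary electrophoresis, with induction scored against DMSO.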

[16] = biological target: Glucocorticoid receptor (Homo sapiens) (UniProt P04150); experiment: ATG_GR_TRANS: Attagene TRANS-FACTORIAL HepG2 Assay for human Glucocorticoid Receptor (GR) (AID 2282978; active = hit-call score of the fitted dose curve at least 0.9, where 1 is the maximum;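 also: activators score as hits since higher reporter transcript over DMSO is fitted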); details: HepG2 Attagene TRANS GR reporter, mRNA transcription
Glucocorticoid receptor (Homo sapiens), sequence (P04150 whole entry, looked up, the tested form may be a part): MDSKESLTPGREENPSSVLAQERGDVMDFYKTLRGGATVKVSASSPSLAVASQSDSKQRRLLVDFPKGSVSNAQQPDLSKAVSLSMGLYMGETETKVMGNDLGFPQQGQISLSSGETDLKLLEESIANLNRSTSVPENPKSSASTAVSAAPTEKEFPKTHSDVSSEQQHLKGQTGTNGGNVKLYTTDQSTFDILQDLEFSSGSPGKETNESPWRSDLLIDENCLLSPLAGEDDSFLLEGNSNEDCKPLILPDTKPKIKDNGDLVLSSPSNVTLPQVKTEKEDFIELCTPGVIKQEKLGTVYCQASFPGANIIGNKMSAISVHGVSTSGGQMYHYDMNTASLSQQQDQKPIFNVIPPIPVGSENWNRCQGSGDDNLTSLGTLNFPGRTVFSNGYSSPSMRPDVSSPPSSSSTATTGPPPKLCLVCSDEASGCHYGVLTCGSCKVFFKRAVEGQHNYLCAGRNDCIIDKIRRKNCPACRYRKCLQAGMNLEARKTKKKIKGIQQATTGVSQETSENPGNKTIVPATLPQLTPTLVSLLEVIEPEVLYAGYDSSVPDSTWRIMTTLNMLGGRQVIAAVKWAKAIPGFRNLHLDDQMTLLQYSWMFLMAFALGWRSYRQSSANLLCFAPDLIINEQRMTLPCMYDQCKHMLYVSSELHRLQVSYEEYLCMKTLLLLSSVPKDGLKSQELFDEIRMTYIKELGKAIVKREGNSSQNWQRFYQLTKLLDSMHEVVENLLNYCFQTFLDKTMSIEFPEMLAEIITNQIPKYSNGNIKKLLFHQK
Procedure, shortened: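 Measurement of GAL4-UAS-driven reporter mRNA in human HepG2 liver cells 24 h post-dosing, using RT-PCR with fluorescent labelling and capillary electrophoresis; the transfected constructs report exogenous NR-GAL4 chimera activity, fitted upward against DMSO.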

[17] = biological target: Nuclear receptor subfamily 1 group I member 3 (Homo sapiens) (UniProt Q14994); experiment: ATG_CAR_TRANS: Attagene TRANS-FACTORIAL HepG2 Assay for human Constitutive Androstane Receptor (CAR) (AID 2282969; active = hit-call score of the fitted dose curve at least 0.9, where 1 is the maximum;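 also: activators raise reporter mRNA above DMSO so AC50 marks induction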); details: HepG2 Attagene TRANS-FACTORIAL CAR reporter
Nuclear receptor subfamily 1 group I member 3 (Homo sapiens), sequence (Q14994 whole entry, looked up, the tested form may be a part): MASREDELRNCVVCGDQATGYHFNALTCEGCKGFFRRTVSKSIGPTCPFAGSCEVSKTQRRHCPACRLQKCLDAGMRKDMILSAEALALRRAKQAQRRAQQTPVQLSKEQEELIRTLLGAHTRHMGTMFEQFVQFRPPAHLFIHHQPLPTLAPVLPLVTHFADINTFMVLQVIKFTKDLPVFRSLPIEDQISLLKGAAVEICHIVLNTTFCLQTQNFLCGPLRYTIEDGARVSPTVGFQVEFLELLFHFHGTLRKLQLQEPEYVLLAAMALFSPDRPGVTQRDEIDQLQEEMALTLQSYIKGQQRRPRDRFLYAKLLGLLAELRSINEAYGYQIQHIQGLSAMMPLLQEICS
Procedure, shortened: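 Transiently transfected HepG2, multiplex TRANS reporters (CAR-Gal4 chimera driving GAL4-UAS reporter). 24 h dosing. Readout: reporter transcript by RT-PCR + capillary electrophoresis, fluorescence intensity; positive direction vs DMSO.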

[18] = biological target: Steroid hormone receptor ERR1 (Homo sapiens) (UniProt P11474); experiment: ATG_ERRa_TRANS: Attagene TRANS-FACTORIAL HepG2 Assay for human Estrogen-Related Receptor alpha (ERRa) (AID 2282971; active = hit-call score of the fitted dose curve at least 0.9, where 1 is the maximum); details: HepG2 Attagene TRANS reporter, ERRa transactivation
Steroid hormone receptor ERR1 (Homo sapiens), sequence (P11474 whole entry, looked up, the tested form may be a part): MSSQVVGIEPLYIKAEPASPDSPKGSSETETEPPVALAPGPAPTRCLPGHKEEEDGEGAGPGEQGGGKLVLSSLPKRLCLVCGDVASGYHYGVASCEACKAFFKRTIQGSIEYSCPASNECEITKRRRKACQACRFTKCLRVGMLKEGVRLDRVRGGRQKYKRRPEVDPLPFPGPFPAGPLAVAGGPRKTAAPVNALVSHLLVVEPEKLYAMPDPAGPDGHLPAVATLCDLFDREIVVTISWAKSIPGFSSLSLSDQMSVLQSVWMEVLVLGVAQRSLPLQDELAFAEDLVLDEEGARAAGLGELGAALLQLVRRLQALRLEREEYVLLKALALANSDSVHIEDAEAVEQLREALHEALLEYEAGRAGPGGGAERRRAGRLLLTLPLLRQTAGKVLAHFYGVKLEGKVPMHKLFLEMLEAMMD
Procedure, shortened: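 Reporter transcript induction was quantified by RT-PCR and capillary electrophoresis of FAM-labelled, HpaI-cut products after 24 h treatment of HepG2 cells carrying transiently transfected GAL4-UAS reporter units and an exogenous ERRa-Gal4 fusion; activity scored as increase over DMSO.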

[19] = biological target: Estrogen-related receptor gamma (Homo sapiens) (UniProt P62508); experiment: ATG_ERRg_TRANS: Attagene TRANS-FACTORIAL HepG2 Assay for human Estrogen-Related Receptor gamma (ERRg) (AID 2282977; active = hit-call score of the fitted dose curve at least 0.9, where 1 is the maximum;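 also: hits increase reporter signal over DMSO so potencies reflect activators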); details: HepG2 Attagene TRANS reporter, ERRg transactivation
Estrogen-related receptor gamma (Homo sapiens), sequence (P62508 whole entry, looked up, the tested form may be a part): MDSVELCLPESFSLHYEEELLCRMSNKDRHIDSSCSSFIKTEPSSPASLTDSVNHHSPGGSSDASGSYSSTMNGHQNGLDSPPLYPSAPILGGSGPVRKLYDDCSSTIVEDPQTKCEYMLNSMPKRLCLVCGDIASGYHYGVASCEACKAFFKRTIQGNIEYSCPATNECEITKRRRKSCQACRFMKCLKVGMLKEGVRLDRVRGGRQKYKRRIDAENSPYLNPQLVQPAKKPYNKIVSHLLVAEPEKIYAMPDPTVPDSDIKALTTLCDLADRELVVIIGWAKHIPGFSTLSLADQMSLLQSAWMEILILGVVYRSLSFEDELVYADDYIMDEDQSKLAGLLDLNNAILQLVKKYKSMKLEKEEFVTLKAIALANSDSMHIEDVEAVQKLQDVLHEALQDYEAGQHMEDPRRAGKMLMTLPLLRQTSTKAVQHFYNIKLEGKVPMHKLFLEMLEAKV
Procedure, shortened: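 Readout: fluorescent reporter-mRNA fragments resolved by capillary electrophoresis after RT-PCR and HpaI cut. Cells: transiently transfected HepG2 carrying GAL4-UAS reporters driven by exogenous NR-Gal4 chimeras, dosed 24 h. Activity fitted upward relative to DMSO baseline.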

[20] = biological target: Androgen receptor (Homo sapiens) (UniProt P10275); experiment: ATG_AR_TRANS: Attagene TRANS-FACTORIAL HepG2 Assay for human Androgen Receptor (AR) (AID 2282973; active = hit-call score of the fitted dose curve at least 0.9, where 1 is the maximum); details: HepG2 Attagene TRANS-FACTORIAL AR reporter transcription
Procedure, shortened: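 Steps: transfect HepG2 with multiple GAL4-UAS reporter transcription units (TRANS format, exogenous NR-Gal4 protein); dose 24 h; isolate RNA, reverse-transcribe, PCR-amplify, FAM-label, HpaI-digest; resolve by capillary electrophoresis. Positive direction vs DMSO.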

Measured: AC50

O=C(Cl)c1ccc(Cl)cc1
not listed: [17] | [18] | [19] | [20]
inactive: all other assays above

COc1cc(-c2ccc(N)c(OC)c2)ccc1N
inactive: [3] | [4] | [6] | [7] | [8] | [9] | [10] | [17] | [18] | [14] | [19]
active: [1] 43.9 µM and 11.8 µM | [2] 15.7 µM and 33.6 µM | [4] 19.8 µM | [5] 7.03 µM and 39.9 µM | [11] 27.8 µM and 31 µM | [13] 27.7 µM and 33.6 µM

O=C(Nc1ccc2[nH]ccc2c1)c1cc2cc(F)ccc2n1Cc1cccc(F)c1
active: [3] 16.8 µM | [4] 14.7 µM | [7] 14 µM | [8] 15.8 µM | [11] 11 µM | [13] 14.1 µM
not listed: [16] | [18] | [20]
inactive: all other assays above

O=Cc1cccc(Oc2ccccc2)c1
active: [12] 26.6 µM
not listed: [14] | [15] | [16] | [18] | [19] | [20]
inactive: all other assays above

CCCCCCCCC(=O)NCc1ccc(O)c(OC)c1
not listed: [14] | [15] | [16] | [17] | [18] | [19] | [20]
inactive: all other assays above

COP(=O)(OC)OC
not listed: [14] | [15] | [16]
inactive: all other assays above

NC(=S)Nc1ccccc1
active: [12] 64.2 µM
not listed: [16] | [17] | [18] | [19] | [20]
inactive: all other assays above

CC(C)(c1ccccc1)c1ccc(O)c(C(C)(C)c2ccccc2)c1
active: [1] 3.04 µM | [4] 7.78 µM | [5] 4.24 µM | [11] 0.702 µM | [12] 5.55 µM | [13] 10.1 µM
not listed: [15] | [16] | [18] | [19] | [20]
inactive: all other assays above

CNC(=O)O/N=C/C(C)(C)S(C)=O (centres undefined)
not listed: [14] | [18] | [19] | [20]
inactive: all other assays above

CC(C)c1cccc(C(C)C)c1O
not listed: [15] | [16] | [18] | [19] | [20]
inactive: all other assays above

ClC1=C(Cl)[C@]2(Cl)[C@@H]3[C@@H](Cl)[C@@H](Cl)C[C@@H]3[C@@]1(Cl)C2(Cl)Cl
not listed: [14] | [18] | [19] | [20]
inactive: all other assays above

CC1(C)CCC(Cc2ccc(Cl)cc2)C1(O)Cn1cncn1 (centres undefined)
active: [5] 9.3 µM | [11] 17.7 µM | [12] 5.3 µM
not listed: [16] | [17] | [19] | [20]
inactive: all other assays above

O=S(=O)(c1ccc(Cl)cc1)c1ccc(Cl)cc1
active: [11] 27.2 µM
not listed: [14] | [18] | [20]
inactive: all other assays above

Nc1ccc(N=Nc2ccc(-c3ccc(N=Nc4c(S(=O)(=O)O)cc5cc(S(=O)(=O)O)c(N=Nc6ccccc6)c(O)c5c4N)cc3)cc2)c(N)c1
active: [12] 19.9 µM
not listed: [14] | [15] | [16] | [18] | [19] | [20]
inactive: all other assays above

CC(=[OH+])/C=C(/C)[O-].CC(=[OH+])/C=C(/C)[O-].CC(=[OH+])/C=C(/C)[O-].[Fe]
not listed: [16] | [17] | [18] | [19] | [20]
inactive: all other assays above

CCOC(=O)Nc1cccc(OC(=O)Nc2ccccc2)c1
not listed: [12] | [16] | [18] | [19] | [20]
inactive: all other assays above

CC(=O)C(Cl)C(=O)N(C)C (centres undefined)
not listed: [15] | [18] | [19] | [20]
inactive: all other assays above
